Here are results for 14 compounds from ChEMBL document CHEMBL1961873, “Compounds: GSK PKIS; Assays: Nanosyn kinase panel” (2012).

In general, inhibition refers to the drop in the measured response relative to a control, in per cent.

The first experiment addresses T1, Calcium/calmodulin-dependent protein kinase type IV (Homo sapiens) (UniProt Q16566).
T1 sequence (whole entry): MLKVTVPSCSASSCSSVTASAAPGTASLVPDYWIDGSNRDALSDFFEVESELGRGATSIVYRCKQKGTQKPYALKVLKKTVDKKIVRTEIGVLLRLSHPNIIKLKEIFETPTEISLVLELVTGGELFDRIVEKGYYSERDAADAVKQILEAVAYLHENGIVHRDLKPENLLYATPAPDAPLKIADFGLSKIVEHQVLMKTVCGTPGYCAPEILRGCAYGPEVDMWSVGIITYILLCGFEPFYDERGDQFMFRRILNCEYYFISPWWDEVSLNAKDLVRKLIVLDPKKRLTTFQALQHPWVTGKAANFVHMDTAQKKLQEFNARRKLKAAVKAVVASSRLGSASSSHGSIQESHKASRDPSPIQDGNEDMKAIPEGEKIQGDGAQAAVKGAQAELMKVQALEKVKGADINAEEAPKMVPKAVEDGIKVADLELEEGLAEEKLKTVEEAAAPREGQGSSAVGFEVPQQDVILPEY
Conditions: at 1 µM.
For `CCn1c(-c2nonc2N)nc2c(C#CCN)ncc(OCCCN)c21`, the inhibition is -5.56%.
Turning to `NS(=O)(=O)c1ccc(N/C=C2\C(=O)Nc3ccc4ncsc4c32)cc1`, the inhibition is -1.06%.
The same measure, in the same setting: the result for `COc1cc(C=NNc2ncnc3c2cnn3Cc2ccccc2)ccc1O` reads -3.98%; that for `Fc1ccc(-c2ncn(C3CCNCC3)c2-c2ccnc(Oc3ccccc3)n2)cc1`, -2.43%.
In the case of `COc1cc2c(cc1Nc1nc(Nc3ccsc3C(N)=O)c3cc[nH]c3n1)N(C(=O)CN(C)C)CCC2`, the inhibition came to 12.1%.
For the compound `COc1cccc(-n2ncc3c(N/N=C/c4ccncc4)ncnc32)c1`, the inhibition is -1.96%.
The same measure, in the same setting: the result for `CCn1c(-c2nonc2N)nc2c(C#CC(C)(C)O)nc(O[C@@H](CN)c3ccccc3)cc21` reads 4.51%.
Turning to `NC(=O)c1sc(-n2cnc3cc(C(F)(F)F)ccc32)cc1OCc1ccccc1Br`, the inhibition is 1.08%.
Still for that read-out and setting: the result for `NS(=O)(=O)c1ccc(-c2ccc3c(NC(=O)C4CC4)n[nH]c3c2)cc1` reads 0.35%.
On to `Nc1nonc1-c1nc2cnccc2n1C1CCCCC1`, for which the inhibition was 1.19%.
For `Cc1cc(-c2ccco2)cc(C)c1/C=C/c1cncc(-c2nn[nH]n2)c1`, the inhibition was found to be 1.06%.
For `CCn1c(-c2nonc2N)nc2c(C#CC(C)(C)O)ncc(OC[C@@H]3CCCN3)c21`, the inhibition was -0.65%.
As to `COc1cccc(COc2cc(-n3cnc4ccccc43)sc2C(N)=O)c1`, the inhibition is -0.29%.
As to `CCn1c(-c2nonc2N)nc2c(C#CC(C)(C)O)ncc(OCC3CCNCC3)c21`, the inhibition is -2.31%.

Another experiment has as its target T2, Serine/threonine-protein kinase Chk1 (Homo sapiens) (UniProt O14757).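 Also: reported figure is the mean percent inhibition of CHEK1.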
T2 sequence (whole entry): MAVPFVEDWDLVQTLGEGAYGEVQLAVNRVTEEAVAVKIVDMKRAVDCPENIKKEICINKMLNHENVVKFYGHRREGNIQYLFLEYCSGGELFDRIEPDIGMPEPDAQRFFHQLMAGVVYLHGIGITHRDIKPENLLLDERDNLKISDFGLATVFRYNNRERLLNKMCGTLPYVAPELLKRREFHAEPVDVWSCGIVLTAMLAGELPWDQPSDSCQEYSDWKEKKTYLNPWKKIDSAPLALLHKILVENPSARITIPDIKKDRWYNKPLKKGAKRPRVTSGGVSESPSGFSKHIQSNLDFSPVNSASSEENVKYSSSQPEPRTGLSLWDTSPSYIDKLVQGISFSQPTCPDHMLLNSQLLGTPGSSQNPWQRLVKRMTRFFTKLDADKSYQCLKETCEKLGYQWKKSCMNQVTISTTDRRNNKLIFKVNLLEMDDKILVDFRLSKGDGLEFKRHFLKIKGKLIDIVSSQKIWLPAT
Conditions: at 0.1 µM.
Consider `CCn1c(-c2nonc2N)nc2c(C#CCN)ncc(OCCCN)c21`, for which the inhibition was -3.81%.
As for `NS(=O)(=O)c1ccc(N/C=C2\C(=O)Nc3ccc4ncsc4c32)cc1`, the inhibition came to 7.84%.
`COc1cc(C=NNc2ncnc3c2cnn3Cc2ccccc2)ccc1O`: the inhibition is -2.18%.
Consider `Fc1ccc(-c2ncn(C3CCNCC3)c2-c2ccnc(Oc3ccccc3)n2)cc1`, for which the inhibition was -1.72%.
`COc1cc2c(cc1Nc1nc(Nc3ccsc3C(N)=O)c3cc[nH]c3n1)N(C(=O)CN(C)C)CCC2`: the inhibition is -2.04%.
The same measure, in the same setting: the result for `COc1cccc(-n2ncc3c(N/N=C/c4ccncc4)ncnc32)c1` reads 3.28%; that for `CCn1c(-c2nonc2N)nc2c(C#CC(C)(C)O)nc(O[C@@H](CN)c3ccccc3)cc21`, -3.48%; that for `NC(=O)c1sc(-n2cnc3cc(C(F)(F)F)ccc32)cc1OCc1ccccc1Br`, -0.06%.
Consider `NS(=O)(=O)c1ccc(-c2ccc3c(NC(=O)C4CC4)n[nH]c3c2)cc1`, for which the inhibition stood at 1.61%.
On the same count and under the same terms, the result for `Nc1nonc1-c1nc2cnccc2n1C1CCCCC1` reads -0.67%; that for `Cc1cc(-c2ccco2)cc(C)c1/C=C/c1cncc(-c2nn[nH]n2)c1`, -8.36%; that for `CCn1c(-c2nonc2N)nc2c(C#CC(C)(C)O)ncc(OC[C@@H]3CCCN3)c21`, -1.63%.
On the same count and under the same terms, the result for `COc1cccc(COc2cc(-n3cnc4ccccc43)sc2C(N)=O)c1` reads 2.18%.
Turning to `CCn1c(-c2nonc2N)nc2c(C#CC(C)(C)O)ncc(OCC3CCNCC3)c21`, the inhibition was -0.5%.
